High-throughput results: PubChem BioAssay, Pan Lab, Icahn School of Medicine at Mount Sinai
RBX1-CUL1 inh = inhibitors of human ROC1-CUL1 ubiquitin ligase activity | P62877+Q13616 | in vitro K48 di-Ub FRET, acceptor:donor ratio, 45 min | hit rate 0.6% among 140,000 | AID 1347404 | inhibition, % at 10 µM; in the data active = inhibition above about 25%
Target sequence (P62877 whole entry, looked up): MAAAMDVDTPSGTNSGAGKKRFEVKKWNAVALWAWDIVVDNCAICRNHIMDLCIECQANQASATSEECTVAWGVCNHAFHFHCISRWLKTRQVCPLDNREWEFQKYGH
Target sequence (Q13616 whole entry, looked up): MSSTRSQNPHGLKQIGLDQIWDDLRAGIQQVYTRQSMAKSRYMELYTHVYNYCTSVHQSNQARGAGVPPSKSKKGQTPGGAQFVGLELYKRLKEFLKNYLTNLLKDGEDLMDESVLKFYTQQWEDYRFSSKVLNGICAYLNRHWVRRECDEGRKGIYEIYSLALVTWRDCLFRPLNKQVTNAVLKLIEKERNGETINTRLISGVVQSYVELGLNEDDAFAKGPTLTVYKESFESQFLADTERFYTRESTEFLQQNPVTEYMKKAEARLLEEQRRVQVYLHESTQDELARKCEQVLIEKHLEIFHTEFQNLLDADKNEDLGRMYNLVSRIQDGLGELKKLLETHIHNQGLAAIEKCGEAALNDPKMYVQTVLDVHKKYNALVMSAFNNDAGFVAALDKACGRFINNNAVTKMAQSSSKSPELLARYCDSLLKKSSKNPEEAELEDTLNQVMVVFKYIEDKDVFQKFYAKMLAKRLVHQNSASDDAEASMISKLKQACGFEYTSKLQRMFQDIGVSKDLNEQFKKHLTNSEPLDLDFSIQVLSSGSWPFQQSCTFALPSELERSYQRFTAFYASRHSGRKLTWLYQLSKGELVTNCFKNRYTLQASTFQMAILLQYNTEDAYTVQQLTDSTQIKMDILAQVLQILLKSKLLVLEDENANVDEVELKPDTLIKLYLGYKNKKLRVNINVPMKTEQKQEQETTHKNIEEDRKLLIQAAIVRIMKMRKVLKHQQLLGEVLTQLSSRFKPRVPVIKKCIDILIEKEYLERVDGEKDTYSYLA
Each line names hits and unclear results; the compound was inactive in the other large screens. The entries come from a sample that favours hits as a whole.

CCCc1nn2c(=O)cc(N3CCCCC3)nc2s1	none
Cc1ccc(/C=C2\CCc3ccccc3C2=O)o1	none
O=C(c1ccc(NC2CCCC2)nc1)N1CCCN(c2ncccn2)CC1	none
CN=C1CC=C(Br)C=C(C(=O)/C=C/c2ccc(C#N)cc2)C1=O	none
CC(O)c1ccc(-c2ccc(CNCC3CCNCC3)o2)cc1 (stereo unspecified)	none
COc1cc(/C=C2\C(=O)NN(c3ccccc3)C2=O)cc(Cl)c1OCCCOc1ccc(C)cc1	RBX1-CUL1 inh 92.1
CCN(CC)CCN=C(N)C(C#N)CC1=Nc2ccccc2C1=O (stereo unspecified)	none
N=C1/C(=C/c2ccc(-c3ccc(F)cc3)o2)C(=O)N=C2SC(C(F)(F)F)=NN12	RBX1-CUL1 inh 93
CCOc1ccc(C(c2c(C)[nH]n(-c3ccccc3)c2=O)c2c(C)[nH]n(-c3ccccc3)c2=O)cc1OC	none
CN(C(=O)C1CCN(c2ccccc2)C1=O)C1CCOCC1 (stereo unspecified)	none
COC(=O)c1cc(-c2ccc(/C=C3/SC(=O)NC3=O)o2)ccc1Cl	none
COc1ccc(C2C(C(=O)CCc3ccccc3)C(=O)C(=O)N2Cc2ccccc2)cc1 (stereo unspecified)	none
CC1C(=O)N(C)CCN1C(=O)c1cc(-c2cnn(C)c2)nc2ccc(F)cc12 (stereo unspecified)	none
O=C1NC(=Nc2ccc(F)cc2)S/C1=C\c1ccc(OCc2cccc(C(=O)O)c2)cc1	none
O=C1c2ccccc2-c2nc3nsnc3nc21	RBX1-CUL1 inh 86.9
Cc1[nH]n(-c2ccccc2)c(=O)c1C(c1ccc(C(=O)O)cc1)c1c(C)[nH]n(-c2ccccc2)c1=O	none
CC1=Nc2nc(SCc3cccc(Cl)c3)nn2C(c2ccccc2F)C1C(=O)Nc1ccc(Cl)cc1 (stereo unspecified)	none
CC1=Nn2c(CSc3ccccc3)nnc2SC1	none
COc1cc(/C=C2/SC(=Nc3ccccc3C)NC2=O)c(Br)c(Br)c1O	none
Nc1c(Br)ccc2nsnc12	RBX1-CUL1 inh 103.8
COc1ccc(-c2[nH]nc3c2C(c2cc(I)cc(I)c2O)C(C#N)C(=N)O3)cc1 (stereo unspecified)	RBX1-CUL1 inh 28
COC(=O)CCNc1ccc(-c2nc(Cc3ccc(F)cc3)no2)cn1	none
O=C(O)CCC(=O)Nc1ccc(N2CCN(c3ccc(Cl)c(Cl)c3)CC2)cc1	none
COc1cc(NS(=O)(=O)c2ccc(NC(=O)c3ccc(COc4ccc5c(c4)CCC5)o3)cc2)ncn1	none
O=C(CCCCCN1C(=O)C2C3c4ccccc4C(c4ccccc43)C2C1=O)OCC(=O)c1ccccc1 (stereo unspecified)	none
Cc1ccccc1N=Cc1cc2c(cc1[N+](=O)[O-])OCO2	none
O=C(CN1C(=O)S/C(=C\c2cccn2-c2cccc(C(=O)O)c2)C1=O)Nc1ccc(Cl)cc1	RBX1-CUL1 inh 49
CCOc1cccc2c1Oc1nc(-c3ccccc3)nc(SCC(=O)Nc3ccc(F)cc3)c1C2	none
Cc1[nH]n(-c2ccccc2)c(=O)c1CCc1ccccc1	none
N=C1/C(=C\c2ccc(Cl)cc2)C(=O)N=C2SC(SCCOc3ccccc3)=NN12	none
COC(=O)COc1ccccc1/C=C1/C(=O)N(c2ccc(Cl)cc2)C(=S)N1C	none
CCCCOc1ccc(NC(=O)c2ccc(I)o2)cc1	none
C=CCS(=O)(=O)N1CCC2(CCCN(Cc3ccc(F)c(F)c3)C2=O)C1 (stereo unspecified)	none
CCOc1cccc(CNc2ccc(O)cc2)c1OCc1ccc(Cl)cc1Cl	RBX1-CUL1 inh 53
CC1CC(=O)C2=C(C1)Nc1ccccc1NC2C (stereo unspecified)	none
CC1=C(CCN2CCC(n3cc(C(C)(C)N)nn3)CC2)C(C)(C)CCC1	none
Cc1ccc(N2C(=O)/C(=C/c3ccc(-c4ccc(C(=O)O)cc4)o3)C(=O)N(c3ccccc3)C2=S)cc1C	none
C=CCCCCCCCCC(=O)Nc1cccnc1	none
COc1ccccc1C(c1c(C)[nH]n(-c2ccccc2)c1=O)c1c(C)[nH]n(-c2ccccc2)c1=O	RBX1-CUL1 inh 26.8
c1ccc2cc(N3CCCCC3)ncc2c1	RBX1-CUL1 inh 65
Cc1[nH]n(-c2ccccc2)c(=O)c1C(c1cccc(OCc2ccc(Cl)cc2)c1)c1c(C)[nH]n(-c2ccccc2)c1=O	none
CCOC(=O)Nc1cccc2c1C(=O)c1ccccc1-2	none
FC(F)Oc1ccc(CNC2COc3ccccc3C2)cc1 (stereo unspecified)	none
CCC(C)NC(=O)c1cc2c(=O)n3cc(C)ccc3nc2n1C (stereo unspecified)	none
CCOC(=O)C1=C(c2ccccc2)N=c2s/c(=C/c3cc([N+](=O)[O-])ccc3N3CCOCC3)c(=O)n2C1c1ccc(OCC)cc1 (stereo unspecified)	none
COc1ccc(/C=C2/C(=N)N3N=C(C(F)(F)F)SC3=NC2=O)c(OC)c1OC	none
COC(=O)c1ccc(NC(=O)CSc2nc(C)nc3sc4c(c23)CCC4)cc1	none
CC(=O)CSc1nc2scc(-c3ccc(C)o3)c2c(=O)n1-c1ccccc1	none
Cc1cc(/C=C2\C(=O)NC(=S)N(C)C2=O)c(C)n1-c1ccccc1F	none
C1=C(CCNCc2ccccn2)CCCC1	none
CCOC(=O)c1c(NC(=O)c2cccs2)sc(C)c1-c1ccc(OC)cc1	none
Cc1cccc(N=C2NC(=O)/C(=C\c3ccc(OCc4ccccc4)cc3)S2)c1	none
O=C1OC2(CCCCC2)OC(=O)C1=Cc1cn(Cc2ccccc2Cl)c2ccccc12	none
CCN(CC)c1ccc(NC(=O)COc2ccc(C)cc2)c(C)c1	none
COCCn1cnc2cc(NC(=O)C3CCCCC3)cc(C(=O)NCC3CCCN(C(C)C)C3)c21 (stereo unspecified)	none
CNC(=O)/C(C#N)=N/Nc1cccc(C(N)=O)c1	none
O=C(Oc1ccc(Cl)cc1Br)c1ccc(F)cc1	none
CCOC(=O)c1ccc(NC2NS(=O)(=O)C3CCCCC23)cc1 (stereo unspecified)	none
COCC(C)NC(=O)C1CCCN(c2nc(C)c3ccc(S(C)(=O)=O)cc3n2)C1 (stereo unspecified)	none
COc1cc(/C=C2\C(=O)NN(c3ccccc3)C2=O)cc(Cl)c1OCCCOc1ccc(Cl)cc1	none
Cc1cccc(OCC(=O)NNc2ccc([N+](=O)[O-])cc2[N+](=O)[O-])c1	RBX1-CUL1 inh 30
O=C1NC(=S)N(c2ccc(Br)cc2)C(=O)/C1=C/c1cccn1-c1ccccc1	none
O=[N+]([O-])c1ccc(N=Cc2cc3c(cc2[N+](=O)[O-])OCO3)c(Br)c1	none
CC(=O)Sc1ccc(N2C(=O)CCC2=O)cc1	RBX1-CUL1 inh 37
Cc1sc2nc(-c3cccnc3)[nH]c(=O)c2c1C	none
Cc1nn(-c2ccccc2)c2ncc(C(=O)c3cc(Br)ccc3O)cc12	none
C/C(=N/NC(=O)c1ccn(C)n1)c1cccc(NC(=O)c2ccc(C)s2)c1	none
CN1C(=O)C(c2cccc(Cl)c2)C(=O)c2ccccc21 (stereo unspecified)	none
Cn1c(=O)c(Sc2ccccc2)c(Cl)c2ccccc21	none
COC(=O)c1cnn(-c2cc(Oc3ccc(C(C)C)cc3)nc(SC)n2)c1N	none
CCOC(=O)c1nnn2c3ccccc3c(=O)n(CC(=O)c3ccc(Cl)cc3)c12	none
CCOc1cccc(CNC(C)(C)CO)c1OCc1ccc(Cl)cc1Cl	none
O=C1C2=C/C(=C\N3CCCCC3)C(=O)N2c2ccccc21	RBX1-CUL1 inh 75
O=C(O)c1ccccc1SC1C(=O)Oc2ccccc2C1=O (stereo unspecified)	RBX1-CUL1 inh 46
CN1C2CCC1/C(=C/c1cccn1C)C(=O)/C2=C\c1cccn1C	RBX1-CUL1 inh 25
Cc1ccc2nc(NC(=O)c3cc(Br)ccc3Cl)sc2c1	none
O=S1(=O)C=Cc2ccccc2C1	none
Cn1ccnc1C/C(=N\O)C(F)(F)F	none
N#CC1=C(c2ccco2)C2CCCCC2=NC1=S (stereo unspecified)	none
CCCCNC(=O)c1nc(C)c(C)nc1C(=O)Nc1ccc(Cl)cc1	none
CC(C)C1=NN2C(=N)/C(=C/c3ccc(-c4cc(Cl)cc(Cl)c4)o3)C(=O)N=C2S1	none
O=C(NCC1CCCO1)c1cccnc1 (stereo unspecified)	none
Oc1ccc(NCc2cccc(OCc3ccc(Cl)cc3Cl)c2)cc1	RBX1-CUL1 inh 39
COc1ccc(C2=C(Oc3ccc(OCCN4CCCCC4)cc3)c3ccc(OC)cc3S2=O)cc1 (stereo unspecified)	none
Cc1ncc(Sc2ccc3c(n2)CC(C)(C)OC3)c(N2CCOCC2)n1	none
CC1(C)CC(=O)C2C(=NC3=C(C(=O)CC(C)(C)C3)C2c2cc(Cl)c(O)c(Cl)c2)C1 (stereo unspecified)	none
N=C1C(Br)C(=O)Nc2nnc(-c3ccc(Cl)cc3)n21 (stereo unspecified)	RBX1-CUL1 inh 31.5
CC(=O)c1c(C)oc2ccc(N(C(=O)c3ccc(Cl)cc3)S(=O)(=O)c3ccc(F)cc3)cc12	none
Cc1cccc(C2=NN3C(=N)/C(=C\c4ccc([N+](=O)[O-])o4)C(=O)N=C3S2)c1	RBX1-CUL1 inh 106.4
Cc1cc(-c2ccc(NC(=O)c3ccccc3C)c(C)c2)ccc1NC(=O)c1ccccc1C	none
